High-throughput results from PubChem.
HT1080 IDH1KD tx: qHTS for induction of synthetic lethality in tumor cells producing 2HG: qHTS for the HT-1080-IDH1KD cell line; HT-1080 IDH1 knockdown viability, ATP luminescence, 48 h; Potency, µM (titrated, usually from 46.1 µM), for inactives: at the highest dose activity, negative = toxicity, actives largely listed as cytotoxic; actives 2% (n = 360,000); AID 686971, 2013;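 further: potency means the concentration at half of the fitted maximal effect; 0% = DMSO wells and -100% = cell-free medium wells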
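Assay cells: HT-1080 with IDH1 knockdown, 750 per well, RPMI/5% FBS. Exposure: 48 h at 37 °C following 2 h pre-incubation. Read: CellTiter-Glo luminescence; fitted concentration-response, curve class assigned.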
DT40 TDP1 CPT: qHTS for Inhibitors of human tyrosyl-DNA phosphodiesterase 1 (TDP1): qHTS in cells in presence of CPT; actives 12% (n = 420,000); chicken DT40 Tdp1-/-;hTDP1 cells + 20 nM CPT, ATP luminescence, 48 h; Potency, µM (top dose mostly 46.2 µM), for inactives: top-dose activity change, negative = growth inhibition, actives largely listed as inhibitors; further: potency means the concentration at half of the fitted maximal effect; nearly all actives have a fitted effect of over 55% in size
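Cell growth measured by CellTiter-Glo luminescence after a minimum 48 h, 37 C compound exposure with 20 nM CPT in Tdp1-knockout DT40 cells stably expressing hTDP1, seeded 400/well; qHTS titration format.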
IL-1B inflam inh: qHTS for Inhibitors of Inflammasome Signaling: IL-1-beta AlphaLISA Primary Screen. activity change, % at 57.5 µM. THP-1 LPS/ATP IL-1B secretion, AlphaLISA, 16 h; hits give low values. actives 4.7% (n = 360,000). AID 743279, 2014; in the data active means activity change below about -50%; inconclusive means mostly about -30% to -49%
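THP-1 cells pretreated 1 hr with compounds (up to 57.5 uM final), then stimulated with LPS (250 ng/mL final) plus ATP (1.25 mM final); secreted IL-1B measured by AlphaLISA after 16 hr, decreased signal indicating inhibition.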
TDP1 cell noCPT: qHTS for Inhibitors of human tyrosyl-DNA phosphodiesterase 1 (TDP1): qHTS in cells in absence of CPT. DT40 Tdp1-/- hTDP1 cells, no CPT, ATP luminescence, 48 h. Potency, µM (highest dose often 46.2 µM), without a hit: at the highest dose activity change, negative = growth inhibition, usual class: inhibitors. actives 15% (n = 420,000); further: potency means the concentration at half of the fitted maximal effect; nearly all actives have a fitted effect of over 55% in size
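DT40 Tdp1-/-;hTDP1 cells, no CPT (DMSO vehicle only), 400 cells/well; compounds pin-transferred; ≥48 hr, 37 °C; CellTiter-Glo 30 min RT dark, luminescence read.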
HT1080NT lethal: qHTS for induction of synthetic lethality in tumor cells producing 2HG: qHTS for the HT-1080-NT fibrosarcoma cell line; HT-1080-NT fibrosarcoma viability, CellTiter-Glo ATP luminescence, 48 h; Potency, µM (top dose mostly 46.1 µM), for the others: at the top dose activity, negative = less viability, hits mostly cytotoxic; actives 1.6% (n = 360,000); AID 686970, 2013;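 further: NT is the 2HG producing partner of a matched IDH1 knockdown line; potency means the concentration at half of the fitted maximal effect; 0% = DMSO-treated cells and -100% = media-only wells without cells; nearly all actives have a fitted effect of over 55% in size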
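Fibrosarcoma NT cells, 750 per well in 5% FBS RPMI, were exposed to compound for 48 hours. Viability: CellTiter-Glo luminescence.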
* marks the source's active call; other numbers are inactive results; ? = inconclusive; . = not tested or not shown; [ ] = remark or other dose. Only some compounds are listed: those with a hit (about 19% of all), similar ones and a draw of the others. Unless noted, the call rests on the fitted dose curve; in most records, active means well fitted curve in the direction sought with a large enough effect; inconclusive means small, poorly fitted or top-dose-only effect, or another doubt; inactive means no such curve, though single readings can be large; an effect the other way counts as inactive or inconclusive. Unless noted, on the % scale 0 is the no-effect control and ±100 the full control effect.

SMILES	HT1080 IDH1KD tx	DT40 TDP1 CPT	IL-1B inflam inh	TDP1 cell noCPT	HT1080NT lethal
CC1Cc2c([nH]c3ccccc23)C(=O)N1 (stereo unspecified)	4%	-8%	0	-10%	14%
CCc1cc(C(=O)N2CCCC(C(=O)c3cccc4ccccc34)C2)n(C)n1 (stereo unspecified)	-18%	?	-14	15µM*	-5%
CN(CC(=O)NCc1ccco1)S(=O)(=O)c1ccc2c(c1)n(C)c(=O)c(=O)n2C	6%	-15%	-10	-2%	0%[9.24 µM]
COc1cccc(OCCOCC(O)CN2CCN(Cc3ccc(Cl)cc3)CC2)c1 (stereo unspecified)	-9%	-26%	-17	?	-2%
CCOC(=O)N1CCN(C2=NC3(CCCCC3)C(C#N)C(=O)N2)CC1 (stereo unspecified)	6%	12%	-3	-13%	-5%
CCCCNCCOc1ccccc1-c1ccccc1	-13%	?	-60*	?	-9%
O=C(OCc1ccccc1)N1CCN(C(c2ccnc3ccccc23)c2nnnn2-c2ccc3c(c2)OCCO3)CC1 (stereo unspecified)	?	23µM*	?	8.2µM*	?
CCSc1nnc(NC(=O)C(C)(C(F)(F)F)C(F)(F)F)s1	?	23µM*	-1	18µM*	?
CC(=O)c1cccc(NS(=O)(=O)c2ccc3[nH]c4c(c3c2)CCCCCC4)c1	.	?	.	21µM*	.
c1ccc(CN2CCN(CCOCCOc3cccc4ccccc34)CC2)cc1	?	-9%	-81*	?	16µM*
COc1ccc(NC(=O)c2oc3ccccc3c2NC(=O)Cc2coc3cc(C)ccc23)cc1	.	?	.	12µM*	.
Cc1sc2ncn(CC(=O)N(C)c3ccc(C(C)C)cc3)c(=O)c2c1S(=O)(=O)N1CCC(C)CC1	.	23µM*	.	23µM*	.
CCc1ccc(NC(=O)CSC2=C(C#N)C(c3ccco3)C3=C(CCCC3=O)N2)cc1 (stereo unspecified)	?	?	-90*	?	-26%
COc1ccc(C(CCNCc2ccc(N(C)C)cc2)c2ccccc2)cc1 (stereo unspecified)	?	21µM*	-101*	21µM*	18µM*
CCOc1ccc(NC2=NCC(=O)N2Cc2cccs2)cc1	5%	-8%	-4	1%	10%
Cc1ccc(C)c(S(=O)(=O)NCC(=O)NCc2ccco2)c1	0%	-1%	16	-1%	3%
COc1ccc(C(=O)Nc2ccc3nc(N4CCC(C)CC4)cc(C)c3c2)cc1	.	23µM*	.	16µM*	.
Cc1ccsc1C(=O)C1CCCN(Cc2cn(C)nc2-c2ccccc2)C1 (stereo unspecified)	-1%	?	-2	?	-3%
COc1cccc(C2NC(=O)c3sc(=S)n(-c4ccccc4)c3N2)c1 (stereo unspecified)	-7%	?	13	?	-5%
CC1Cc2ccccc2N1C(=O)CN(C)S(=O)(=O)c1cccc2cccnc12 (stereo unspecified)	6%	?	-3	?	5%
Cc1nn(CCCC(=O)Nc2sc3c(c2C#N)CCC3)c(C)c1[N+](=O)[O-]	0%	-28%	-6	?	-4%
CC1(C(=O)NCc2ccc(C(F)(F)F)cc2)CCN1Cc1ccccc1OC(F)F (stereo unspecified)	?	?	-9	23µM*	-15%
Cc1c(NC(=O)C(C)OC(=O)c2cc(Cl)ccc2O)c(=O)n(-c2ccccc2)n1C (stereo unspecified)	3%	10%	11	-23%	-1%
CC(C)N(C)c1ncnc2c1ncn2[C@H]1CN(Cc2ccc3c(c2)OCO3)C[C@@H](CO)O1	8%	-14%	-23	?	0%
N#Cc1ccc(CN(Nc2ccccc2)c2ccccc2)cc1	-17%	18µM*	49	21µM*	?
SMILES	HT1080 IDH1KD tx	DT40 TDP1 CPT	IL-1B inflam inh	TDP1 cell noCPT	HT1080NT lethal
O=C(COc1ccc2ccccc2c1)NCCn1ccc2ccccc21	-8%	?	-14	21µM*	0%
CCOc1cc(/C=N/NC(=O)Cn2nc([N+](=O)[O-])cc2C)cc(Br)c1OCc1ccccc1F	10µM*	21µM*	16	?	?
CNC(=O)N(O)C1N(/N=C/c2c(F)cccc2Cl)C(=S)SC1(C)C (stereo unspecified)	-9%	-3%	22	9%	-3%
CC(=O)Nc1ncc([N+](=O)[O-])s1	.	-21%	.	-12%	.
CCc1ccc(NC(=O)c2cnc(SC)nc2C)cc1	-5%	?	22	-25%	0%
Cc1sc2ncnc(N3CCC(C(=O)Nc4nnc(CC(C)C)s4)CC3)c2c1C	1%	?	15	23µM*	5%
COc1ccc(Nc2nc3[nH]c(=O)cc(O)c3s2)cc1	2%	12µM*	-13	18µM*	-10%
CCN(CC(=O)Nc1ccc(NC(C)=O)cc1)C(=O)c1cccc(S(=O)(=O)N2CCCC2)c1	0%	4%	16	-1%	1%
COc1ccccc1Nc1ccc(NC(=O)c2cccc([N+](=O)[O-])c2C)cc1	-16%	?	-27	18µM*	-24%
Cc1ccc(C)c(OCC(O)CN2CCC(Cc3ccccc3)CC2)c1 (stereo unspecified)	-15%	21µM*	-60*	?	?
COc1ccc(C)cc1Nc1nc2cc(Cl)c(Cl)cc2nc1-n1nc(C)cc1C	.	6%	.	3%	.
O=C(Nc1ccc(Oc2ccccc2)cc1)c1ccc2nc([C@@H]3O[C@H](CO)[C@H](O)[C@H](O)[C@H]3O)[nH]c2c1	?	2%	52	6%	?
CCc1nc2ccc(C(=O)NCCc3ccccn3)cn2c1N(C)CCC(C)C	-1%	?	-11	26µM*	-2%
O=C(CSc1n[nH]c(-c2ccccn2)n1)Nc1ccc(F)cc1	?	?	13	7.3µM*	?
O=C(Nc1ccc(Cl)cc1)N1CCC(c2nc(-c3ccccc3Cl)no2)CC1	?	23µM*	-9	18µM*	?
c1ccc2c(-c3nc(C4CCCCC4)no3)cc(-c3ccncc3)nc2c1	7%	?	-17	23µM*	3%
Cn1cnc([N+](=O)[O-])c1N=C(N)N	11%	5%	11	2%	19%
C=CCNc1ncnc2c1ncn2[C@H]1CN(Cc2cccc3ccccc23)C[C@@H](CO)O1	1%	?	-1	?	-10%
O=C(c1ccc2c(c1)OCO2)C1CCCN(Cc2cccn2-c2cccnc2)C1 (stereo unspecified)	-23%	23µM*	?	15µM*	-14%
[O-]/[N+](=C\c1ccncc1)c1ccccc1	1%	21µM*	-1	?	6%
